From PubChem BioAssay
DT40 TDP1 no CPT: qHTS for Inhibitors of human tyrosyl-DNA phosphodiesterase 1 (TDP1): qHTS in cells in absence of CPT | DT40 Tdp1-/- hTDP1 cells, no CPT, ATP luminescence, 48 h | Potency, µM (titrated, usually from 46.2 µM), most hits filed as inhibitors | 420,000 tested, 15% active | AID 686978, 2013; also: nearly all actives have a fitted effect of over 55% in size
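Growth kinetics read by CellTiter-Glo luminescence after ≥48 hr at 37 °C. Cells: DT40 Tdp1-/- stably carrying human TDP1, 400 per well, compound exposure in the absence of CPT (DMSO vehicle).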
DT40 TDP1 CPT: growth inhibition of DT40 Tdp1-/-;hTDP1 cells with camptothecin (screen for TDP1 inhibitors); AID 686979; 420,000 tested, 12% active; chicken DT40 Tdp1-/-;hTDP1 cells + 20 nM CPT, ATP luminescence, 48 h; Potency, µM (doses to about 46.2 µM), actives largely listed as inhibitors; also: nearly all actives have a fitted effect of over 55% in size
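Chicken DT40 Tdp1-/- cells complemented with human TDP1, 400 cells/well, exposed to compounds plus 20 nM camptothecin for at least 48 h at 37 C; viability read as ATP content by CellTiter-Glo luminescence.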
HT1080-NT tox: kills 2HG-producing HT-1080-NT fibrosarcoma cells; Potency, µM (series often up to 46.1 µM), most hits filed as cytotoxic; HT-1080-NT fibrosarcoma viability, CellTiter-Glo ATP luminescence, 48 h; 360,000 tested, 1.6% active; AID 686970;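 also: NT is the 2HG producing partner of a matched IDH1 knockdown line; nearly all actives have a fitted effect of over 55% in size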
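Luminescent CellTiter-Glo readout after 48 hours of compound exposure at 37 degrees C defined viability of HT-1080-NT cells. Activity was normalized to DMSO wells and cell-free media wells; concentration-response curves were fitted and assigned curve classes.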
IL1B secr inh: blocks inflammasome-driven IL-1 beta release; THP-1 LPS/ATP IL-1B secretion, AlphaLISA, 16 h; hits give low values; AID 743279; 360,000 tested, 4.7% active; activity change, % at 57.5 µM; in the data active = activity change below about -50%; inconclusive = mostly about -30% to -49%
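Secreted IL-1B measured by AlphaLISA bead assay after 16 h compound exposure of THP-1 cells; compounds (final up to 57.5 uM) added 1 h before LPS (250 ng/mL) and ATP (1.25 mM) stimulation; lower signal means less secretion.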
HT1080 IDH1KD tx: kills HT-1080 cells with IDH1 knockdown. AID 686971. 360,000 tested, 2% active. HT-1080 IDH1 knockdown viability, ATP luminescence, 48 h. Potency, µM (series often up to 46.1 µM), most hits filed as cytotoxic
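Knockdown cells (IDH1KD HT-1080) received compounds 2 h after plating at 750 cells/well and were kept 48 h at 37 °C in 5% FBS RPMI. A CellTiter-Glo luminescence read gave % activity for curve fitting.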
ELG1 repair inh: inhibitors of ELG1-dependent DNA repair in HEK293T cells; 330,000 tested, 2.3% active; HEK293T ELG1-luciferase reporter, luminescence, 16 h; DNA damage induced by 5-fluorouridine; Potency, µM (titrated, usually from 46.1 µM), usual class: inhibitors; AID 504467; also: nearly all actives have a fitted effect of over 55% in size
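Reporter activity after DNA damage by 5-fluorouridine is monitored. Compound-treated cells incubate 16 hr at 37 °C, then ONE-Glo is added for 30 min before luminescence reading.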
Of the large screens only hits and unclear results are named; the others gave an inactive call. Sampled rows, rich in hits. Any-hit rate of the full collection: about 19%. Unless noted, calls follow the shape of the dose curve; as a rule, active = well fitted curve in the direction sought with a large enough effect; inconclusive = small, poorly fitted or top-dose-only effect, or another doubt; inactive = no such curve, though single readings can be large; an effect the other way counts as inactive or inconclusive.

COc1cccc(NC(=O)CN(C)C(=O)CNC(=O)c2ccc(Oc3ccccc3)cc2)c1	DT40 TDP1 no CPT inconclusive, DT40 TDP1 CPT inconclusive, IL1B secr inh -96, ELG1 repair inh inconclusive
O=C(CCc1ccc(S(=O)(=O)NCCc2ccccc2)cc1)Nc1ccc2c(c1)OCCO2	DT40 TDP1 no CPT inconclusive, ELG1 repair inh 13µM
CC(=O)NCCNc1ncnc2ccc(-c3ccccc3Cl)cc12	DT40 TDP1 no CPT inconclusive (no result: HT1080-NT tox, IL1B secr inh, HT1080 IDH1KD tx, ELG1 repair inh)
O=C(Nc1cc(-c2nc3ccccc3s2)ccc1Cl)c1cc2ccccc2o1	none (no result: HT1080-NT tox, IL1B secr inh, HT1080 IDH1KD tx, ELG1 repair inh)
Cc1ccc(NC(=O)CSc2nnc3ccccn23)cc1	ELG1 repair inh inconclusive
O=C(Nc1ccc(N2CCCC2)cc1)c1cc2ccccc2o1	DT40 TDP1 no CPT inconclusive, ELG1 repair inh inconclusive
CCCc1cc(=O)[nH]c(SCC(=O)Nc2ccc([N+](=O)[O-])cc2C#N)n1	DT40 TDP1 CPT inconclusive
CCn1c(=O)n(-c2ccc(Cl)cc2)c(=O)c2c3c(sc21)COC(C)(C)C3	none
COc1cc2c(cc1OC)CN(C(=O)c1ccc(Cl)c(S(=O)(=O)N3CCCC3)c1)CC2	DT40 TDP1 no CPT inconclusive, DT40 TDP1 CPT 23µM, IL1B secr inh inconclusive, ELG1 repair inh inconclusive
Cc1ccc2nc(-c3ccncc3)c(NC3CCCCC3)n2c1	DT40 TDP1 no CPT inconclusive, DT40 TDP1 CPT 23µM, ELG1 repair inh inconclusive
Cn1c(SCC(=O)NCc2ccco2)nnc1-c1ccccc1	ELG1 repair inh inconclusive
Cc1cc(C(=O)N2CCCC(C(=O)c3ccc(Cl)cc3C)C2)no1 (stereo not given)	DT40 TDP1 no CPT 23µM, DT40 TDP1 CPT 18µM, ELG1 repair inh inconclusive
C[C@H]1CN([C@@H](C)CO)C(=O)CCCn2nncc2CO[C@@H]1CN(C)Cc1cccc(C(F)(F)F)c1	DT40 TDP1 no CPT 23µM, DT40 TDP1 CPT 21µM (no result: ELG1 repair inh)
CCCNS(=O)(=O)c1ccc(CCC(=O)Nc2ccc3c(c2)OCCO3)cc1	none
CCNC(=S)/N=C(\N)Nc1nc(C)c2cc(C)ccc2n1	DT40 TDP1 no CPT inconclusive, DT40 TDP1 CPT inconclusive, IL1B secr inh -91, ELG1 repair inh inconclusive
COc1ccc(CNC(=O)CN(C)S(=O)(=O)c2ccc3c(c2)OCCO3)cc1OC	none
Cc1ccc(NC(=O)CN2C(=O)CCn3nc(-c4cccn4C)cc32)cc1	none (no result: HT1080-NT tox, IL1B secr inh, HT1080 IDH1KD tx, ELG1 repair inh)
Cc1ccc([N+](=O)[O-])cc1-c1ccc(/C=C(\C#N)c2[nH]nc(N)c2C#N)o1	DT40 TDP1 no CPT 13µM, DT40 TDP1 CPT inconclusive, HT1080-NT tox inconclusive, IL1B secr inh inconclusive, HT1080 IDH1KD tx 16.4µM, ELG1 repair inh inconclusive
CCOC(=O)C1=C(Nc2ccc(OC)cc2)C(N)=NC1=N	DT40 TDP1 no CPT 1.3µM, DT40 TDP1 CPT 3.66µM, HT1080-NT tox 2.31µM, HT1080 IDH1KD tx 5.17µM (no result: ELG1 repair inh)
COc1ccc(OCC(=O)NC(Cc2c[nH]c3ccccc23)C(=O)O)cc1 (stereo not given)	none (no result: HT1080-NT tox, IL1B secr inh, HT1080 IDH1KD tx, ELG1 repair inh)
Cc1cc(-c2ccccc2)nc(N(C)NC(=O)c2c(F)cccc2F)c1S(C)(=O)=O	DT40 TDP1 no CPT 23µM, DT40 TDP1 CPT inconclusive, ELG1 repair inh 18µM
CCOC(=O)N1CCC(NC(=O)c2ccc(CS(=O)c3cccc(Cl)c3)o2)CC1 (stereo not given)	DT40 TDP1 CPT inconclusive
O=C(NNc1cc(N2CCOCC2)nc(N2CCOCC2)n1)C12CC3CC(CC(C3)C1)C2	none
Cc1ccc(C(O)c2ncc(-c3ccc4ccccc4c3)[nH]2)cc1F (stereo not given)	DT40 TDP1 no CPT 18.4µM, DT40 TDP1 CPT 29.1µM (no result: ELG1 repair inh)
